# According to the antibiotic and cytotoxicity screens of Wong et al. (2023):
# The whole screen tested about 39,000 compounds, of which about 3,300 (8.5%) were called active. The full list was thinned out, with actives kept by preference.
# Tested on: HepG2
# Test: cytotoxicity call (relative viability < 0.9)
# Settings: 10 µM
row,SMILES,cytotoxicity call
1,Cc1noc(C)c1S(=O)(=O)Nc1ccc2c(c1)C(=O)N([C@@H](C)CO)C[C@@H](C)[C@H](CN(C)Cc1ccc(C(F)(F)F)cc1)OCCCC[C@@H](C)O2,inactive
2,C[C@@H]1CN([C@H](C)CO)C(=O)Cc2cc(NC(=O)Nc3ccccc3)ccc2O[C@H]1CN(C)Cc1ccc(C(F)(F)F)cc1,inactive
3,COc1ccc([C@H]([C@@H](O)Cc2ccccc2)N(C[C@H](/C=C/c2ccccc2)NC(=O)C(Cl)(Cl)Cl)[C@@H](Cc2ccccc2)C(OC)OC)cc1,inactive
4,COc1ccc2c3c(n(c2c1)C)[C@@H](CO)N(C[C@]13CCN(CC1)Cc1ccccc1F)C(=O)Nc1ccc(cc1)F,active
5,COc1ccc2[nH]c(=O)[nH]c(=O)c2c1,active
6,O=C(c1ccccc1O)N1CCOCC1,inactive
7,C[C@@H]1CCCCO[C@H](CN(C)Cc2ccc(Cl)c(Cl)c2)[C@@H](C)CN([C@H](C)CO)C(=O)c2cc(NS(=O)(=O)c3ccc(F)cc3)ccc2O1,inactive
8,C[C@H]1CN([C@@H](C)CO)C(=O)c2cccc(NC(=O)c3cnccn3)c2O[C@H]1CN(C)S(=O)(=O)c1ccc(Cl)cc1,inactive
9,C[C@@H]1CN([C@@H](C)CO)C(=O)Cc2cc(NC(=O)Nc3ccc(C(F)(F)F)cc3)ccc2O[C@@H]1CN(C)S(=O)(=O)c1ccc(Cl)cc1,active
10,CCCC(=O)Nc1ccc2c(c1)OC[C@@H](C)N(S(=O)(=O)c1cn(C)cn1)C[C@@H](C)[C@H](OC)CN(C)C2=O,inactive
11,COc1ccc(S(=O)(=O)Nc2ccc3c(c2)[C@@H]2C[C@H](CC(=O)NCC4CC4)O[C@@H](CO)[C@@H]2O3)cc1,inactive
12,C[C@H]1CN([C@@H](C)CO)C(=O)Cc2cc(NC(=O)Nc3ccc4c(c3)OCO4)ccc2O[C@H]1CN(C)Cc1ccc(Oc2ccccc2)cc1,inactive
13,CCS(=O)(=O)N1C[C@]2(C1)CN([C@@H](CO)c1[nH]c3cc(ccc3c12)OC)C(=O)Nc1c(noc1C)C,inactive
14,C[C@@H]1CN([C@H](C)CO)C(=O)CCCn2cc(nn2)CO[C@H]1CN(C)C(=O)Nc1ccc(C(C)(C)C)cc1,inactive
15,Cc1[nH]c(=O)[nH]c(=O)c1S(=O)(=O)N1CCC(C(=O)NCCC(C)C)CC1,inactive
16,Cc1cccc(C)c1NC(=O)c1ccccc1C(=O)O,active
17,C[C@H](CO)N1C[C@H](C)[C@H](CN(C)C(=O)[C@H](C)c2ccccc2)OCc2ccccc2-c2c(n(C)c3ccccc23)C1=O,active
18,C[C@H](CO)N1C[C@H](C)[C@@H](CN(C)Cc2ccc(Oc3ccccc3)cc2)Oc2cc(Br)ccc2S1(=O)=O,inactive
19,O=C(CCCCCCC(=O)Nc1ccccc1O)N/N=C/c1ccc(N(c2ccccc2)c2ccccc2)cc1,active
20,C[C@H](CO)N1C[C@H](C)[C@@H](CN(C)S(=O)(=O)c2ccc(F)cc2)Oc2ccc(NC(=O)Cc3ccccc3)cc2CC1=O,inactive

row,SMILES,cytotoxicity call
1,COc1ccc(-c2cn3cc(C(=O)NCC(N)=O)nc3c(=O)n2CC2CC2)c(F)c1,inactive
2,C[C@@H]1CN([C@@H](C)CO)C(=O)c2cc(NC(=O)NC3CCCCC3)ccc2O[C@@H](C)CCCCO[C@H]1CN(C)C(=O)C1CCCCC1,active
3,C[C@@H]1CCCCO[C@@H](CN(C)Cc2ccc(Cl)c(Cl)c2)[C@@H](C)CN([C@H](C)CO)C(=O)c2cc(NS(=O)(=O)c3cccs3)ccc2O1,inactive
4,CN(C)C(=O)C[C@H]1CC[C@H](NC(=O)C2CCOCC2)[C@H](CO)O1,inactive
5,Cc1ccccc1S(=O)(=O)N1C[C@H](O)COC[C@@H]2O[C@H](CC(=O)N3CCC(Cc4ccccc4)CC3)CC[C@H]21,inactive
6,C[C@H]1CN([C@@H](C)CO)C(=O)c2cc(NC(=O)Cc3cn(C)c4ccccc34)ccc2O[C@@H]1CN(C)C(=O)Nc1cccc2ccccc12,inactive
7,COCCOC(=O)N1C(=O)[C@@]2(c3cc(C#Cc4ccc(OC)cc4)ccc31)[C@H](c1ccc(OCCO)cc1)N1[C@H](c3ccccc3)[C@H](c3ccccc3)OC(=O)[C@H]1[C@@H]2C(=O)NC[C@H](O)c1ccccc1,inactive
8,Cc1noc(C)c1NC(=O)Nc1ccc2c(c1)CC(=O)N([C@@H](C)CO)C[C@@H](C)[C@H](CN(C)Cc1ccc(C(F)(F)F)cc1)O2,inactive
9,C[C@@H]1CN([C@@H](C)CO)C(=O)c2cc(NS(=O)(=O)c3cn(C)cn3)ccc2O[C@@H](C)CCCCO[C@@H]1CN(C)S(=O)(=O)c1cn(C)cn1,inactive
10,CC(C)NC(=O)Nc1ccc2c(c1)C(=O)N([C@H](C)CO)C[C@@H](C)[C@H](CN(C)C(=O)Nc1ccc(C(F)(F)F)cc1)OCCCC[C@@H](C)O2,inactive
11,Cc1ccc(S(=O)(=O)Nc2ccc3c(c2)C(=O)N([C@@H](C)CO)C[C@@H](C)[C@H](CN(C)Cc2ccc(C(F)(F)F)cc2)OCCCC[C@@H](C)O3)cc1,active
12,C[C@H](CO)N1C[C@H](C)[C@@H](CN(C)C(=O)Nc2ccc(F)cc2)OCCCC[C@H](C)Oc2ccc(NC(=O)CCC(F)(F)F)cc2C1=O,inactive
13,O=C(CCCCCCC(=O)Nc1ccc([C@H]2O[C@@H](CSc3ccccn3)C[C@H](c3ccccc3)O2)cc1)NO,inactive
14,C[C@@H]1CN([C@H](C)CO)C(=O)c2cc(NC(=O)Nc3ccc(F)cc3)ccc2O[C@@H]1CN(C)S(C)(=O)=O,inactive
15,C[C@H](CO)N1C[C@H](C)[C@@H](CN(C)Cc2ccc(Cl)c(Cl)c2)Oc2ccc(NC(=O)Cc3cn(C)c4ccccc34)cc2CC1=O,inactive
16,C[C@@H]1CCCCO[C@@H](CN(C)Cc2ccc3c(c2)OCO3)[C@H](C)CN([C@@H](C)CO)C(=O)c2cc(NC(=O)Nc3ccc(F)cc3)ccc2O1,inactive
17,CC(=O)N1CCN(c2ccnc3c2c(=O)n(CC(=O)NC(C)(C)C)c(=O)n3C)CC1,inactive
18,Cn1cnc(S(=O)(=O)N2CC[C@@H](O)[C@@H]2Cc2cnn(C)c2)c1,inactive
19,O=C(N[C@@H]1CC[C@@H](CCn2cc(C3(O)CCCC3)nn2)O[C@H]1CO)C1CCOCC1,inactive
20,Cc1ccc(S(N)(=O)=O)cc1,inactive

row,SMILES,cytotoxicity call
1,N=C(N)Nc1nc(=O)c2ccccc2s1,inactive
2,C[C@@H]1CN([C@@H](C)CO)C(=O)c2cc(-c3cncnc3)cnc2O[C@@H]1CN(C)C(=O)CN1CCOCC1,inactive
3,CCNC(=O)[C@@H]1CCCN1C(=O)[C@H](CCCN=C(N)N)NC(=O)[C@H](CC(C)C)NC(=O)[C@@H](Cc1c[nH]c2ccccc12)NC(=O)[C@H](Cc1ccc(O)cc1)NC(=O)[C@H](CO)NC(=O)[C@H](Cc1c[nH]c2ccccc12)NC(=O)[C@H](Cc1c[nH]cn1)NC(=O)[C@@H]1CCC(=O)N1,inactive
4,COCC(=O)Nc1ccc2c(c1)C(=O)N(C)[C@@H]1CC[C@H](CC(=O)NC3Cc4ccccc4C3)O[C@H]1CO2,inactive
5,Cc1ccc(S(=O)(=O)Nc2ccc3c(c2)C(=O)N(C)[C@H]2CC[C@@H](CC(=O)NCCc4ccncc4)O[C@@H]2CO3)cc1,inactive
6,Cc1ccccc1S(=O)(=O)N1C[C@H](O)COC[C@H]2O[C@@H](CC(=O)NCCc3ccccc3)CC[C@@H]21,inactive
7,C[C@@H]1CCCCO[C@@H](CN(C)S(=O)(=O)c2ccccc2)[C@H](C)CN([C@H](C)CO)C(=O)c2cc(NC(=O)Nc3cccc4ccccc34)ccc2O1,inactive
8,CC(C)NCCCn1c(Sc2cc3c(cc2I)OCO3)nc2c(N)ncnc21,active
9,ON/C=N\c1nonc1-c1cccnc1,inactive
10,Cc1noc(C)c1NC(=O)N(C)C[C@H]1Oc2c(NC(=O)Nc3ccc(C(F)(F)F)cc3)cccc2C(=O)N([C@@H](C)CO)C[C@H]1C,active
11,Cc1noc(C)c1NC(=O)N(C)C[C@H]1OCCCC[C@@H](C)Oc2ccc(NC(=O)Cc3ccccc3)cc2C(=O)N([C@@H](C)CO)C[C@@H]1C,inactive
12,C[C@@H]1CN([C@H](C)CO)C(=O)c2cc(NC(=O)Nc3ccc(C(F)(F)F)cc3)ccc2O[C@H]1CN(C)S(C)(=O)=O,inactive
13,C[C@@H]1CN([C@@H](C)CO)C(=O)c2cc(NC(=O)CCN3CCOCC3)ccc2O[C@@H]1CN(C)S(=O)(=O)c1ccc(Cl)cc1,inactive
14,C[C@H]1CN([C@@H](C)CO)C(=O)c2cccc(NC(=O)NC3CCCCC3)c2O[C@@H]1CN(C)C(=O)Nc1ccc(C(F)(F)F)cc1,inactive
15,CCc1nc2c(OCC(=O)c3ccc(Cl)cc3Cl)cccn2c1N(C=O)Cc1ccc(OC)cc1,inactive
16,CC(=O)N[C@@H]1C[C@H](O)[C@@H](O)CCC(=O)N[C@H](c2ccccc2)COC1=O,inactive
17,Cc1ccc(S(=O)(=O)Nc2ccc3c(c2)C(=O)N([C@@H](C)CO)C[C@H](C)[C@H](CN(C)Cc2ccc4c(c2)OCO4)OCCCC[C@@H](C)O3)cc1,inactive
18,C[C@@H]1CN([C@H](C)CO)C(=O)c2cc(NC(=O)Cc3ccccc3)ccc2O[C@@H](C)CCCCO[C@@H]1CN(C)Cc1ccc(C(F)(F)F)cc1,inactive
19,O=C(O)c1ccc2nc(O)c(=O)[nH]c2c1,inactive
20,C[C@H](C(=O)N(C)C[C@@H]1OCc2ccccc2-c2c(n(C)c3ccccc23)C(=O)N([C@@H](C)CO)C[C@@H]1C)c1ccccc1,inactive
